“And” between values parts separate entries of the source, which are not always exact repeats. Equal values may be shown once. The source made the active and inactive calls. Unless noted, the rule behind the calls is not given here.
Columns and labels:
[1] = hESC survival regulators, cell-based (AID 493140); conditions: human embryonic stem cell survival screen; stronger effect = higher value;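 note: cells exposed to compounds for four days before counting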
[2] = sensitizers of A549 cells to miR-34 induction, primary screen, imaging, A549 dox-inducible miR-34, nuclei and caspase counts (AID 1347080;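 active = compounds whose cell count with miR-34 switched on is under 0.7 times the count with it off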); conditions: A549 miR-34 inducible, Hoechst nuclei count, 48 h
[3] = inhibitors of Cryptococcus chitosan production, flow cytometry, Cibacron Brilliant Red staining (AID 1347148); conditions: Cryptococcus neoformans chitosan, stronger effect = lower value; at 10 µM unless noted;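 note: compound exposure lasted three days at 37 degrees C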
[4] = biological target: Mitogen-activated protein kinase 7 (Homo sapiens) (UniProt Q13164); test: ERK5 transactivation activators in reporter cells, primary screen, cell-based, HTS (AID 1508626;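 active = luciferase signal above three times the same-plate solvent-only control wells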;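 note: luciferase driven by Gal4-ERK5 fusion binding five Gal4 sites before minimal TATA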); conditions: HeLa Gal4-ERK5 transactivation, 18 h, at 5 µM, stronger effect = higher value
Sequence of Mitogen-activated protein kinase 7 (Homo sapiens) (Q13164 whole entry, looked up, the tested form may be a part): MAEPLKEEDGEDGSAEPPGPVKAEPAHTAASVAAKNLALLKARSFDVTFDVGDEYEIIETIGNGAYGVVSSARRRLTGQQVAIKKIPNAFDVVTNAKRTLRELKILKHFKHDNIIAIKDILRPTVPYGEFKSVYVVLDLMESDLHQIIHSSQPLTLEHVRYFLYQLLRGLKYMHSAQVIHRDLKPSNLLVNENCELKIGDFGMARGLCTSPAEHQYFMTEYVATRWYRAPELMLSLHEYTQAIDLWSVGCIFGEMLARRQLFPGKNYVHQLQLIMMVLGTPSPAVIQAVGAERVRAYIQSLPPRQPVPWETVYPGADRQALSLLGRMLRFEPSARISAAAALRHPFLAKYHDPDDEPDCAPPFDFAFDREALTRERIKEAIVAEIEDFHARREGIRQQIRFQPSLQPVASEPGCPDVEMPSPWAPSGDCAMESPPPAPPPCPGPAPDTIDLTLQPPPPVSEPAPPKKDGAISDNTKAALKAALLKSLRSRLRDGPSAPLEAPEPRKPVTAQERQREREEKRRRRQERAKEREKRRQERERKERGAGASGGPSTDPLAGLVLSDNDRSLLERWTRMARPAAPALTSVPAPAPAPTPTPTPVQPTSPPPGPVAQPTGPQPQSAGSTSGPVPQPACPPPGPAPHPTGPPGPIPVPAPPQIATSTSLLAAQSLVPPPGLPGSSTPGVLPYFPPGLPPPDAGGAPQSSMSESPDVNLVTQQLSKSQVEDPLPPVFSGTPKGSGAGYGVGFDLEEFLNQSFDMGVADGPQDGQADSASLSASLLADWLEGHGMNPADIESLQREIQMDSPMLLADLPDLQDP

[5] = circadian clock period modulators, cell-based, LOPAC library, luminescence reporter (AID 2774); conditions: circadian reporter cells, at 7 µM, actives lie on both sides;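 note: values are relative to mean of DMSO wells on each plate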
[6] = system: Hepatitis C virus NS3 helicase; test: HCV NS3 helicase inhibitors, primary screen, biochemical, fluorescence polarization, LOPAC1280 library (AID 687035; in the data active = inhibition above about 37%); conditions: Purified HCV NS3 helicase, Cy5-dT15 ssDNA binding fluorescence polarization; stronger effect = higher value; concentration not given here
[7] = Cy5 fluorescence quenching or enhancement artefacts, artefact control for HCV NS3 helicase inhibitor project, biochemical, LOPAC1280 (AID 687037); conditions: Cy5-DNA-NS3h complex fluorescence interference counterscreen
[8] = phospholipid biosynthesis inhibitors in animal cells, primary screen, cell-based, LOPAC library, screen 4 (AID 1347384); conditions: phospholipid biosynthesis inhibition screen, at 10 µM
[9] = viability rescue of complex I mutant cybrids, primary screen, cell-based, galactose medium, ATP luminescence (AID 1645843;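 active = z-score of at least 1.8 in each of two replicates, scored against plate mean and spread of sample wells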;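 note: positive z means more ATP and so rescue of galactose-driven cybrid death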); conditions: complex I mutant cybrid cells, 72 h, stronger effect = higher value
[10] = stronger effect = lower value, cell number ratio, induced over uninduced
[11] = measured here: relative caspase fold change +Dox/-Dox
[12] = measured here: total cells with miR-34 induction, stronger effect = lower value
[13] = measured here: total cells without miR-34 induction

Structure (SMILES)	survival [1]	fold change [2, 10]	fold change [2, 11]	cell count [2, 12]	cell count [2, 13]	fold fluorescence [3]	luciferase signal [4]	period change [5]	inhibition [6]	fluorescence ratio (interference) [7]	outcome [8]	z-score [9]
CCCCC[C@H](O)/C=C/C=C\CCCCCCCC(=O)O	87.8 (inactive)	0.929 (inactive)	1.14	5740	6180	6.42 [at 1 µM] (inactive)	–	–	–	–	–	–
CCCCCCCCCCCCCC(=O)N[C@@H](C)[C@H](O)c1ccccc1	95 (inactive)	0.995 (inactive)	0.985	6160	6200	3.67 (inactive) and 4.53 (inactive)	–	–	–	–	–	–
COCc1cc(O)c(O)c(O)c1-c1c(COC)cc(O)c(O)c1O	106 (inactive)	1.2 (inactive)	0.626	3710	3100	5.4 [at 147.8 µM] (inactive)	–	–	–	–	–	–
CCCCC/C=C\C[C@H](O)/C=C/C=C\C/C=C\CCCC(=O)O	93.5 (inactive)	0.969 (inactive)	1.13	5180	5340	4.99 [at 1 µM] (inactive) and 5.6 [at 1 µM] (inactive)	–	–	–	–	–	–
CC(C)c1cccc(O)c(=O)c1	–	0.903 (inactive)	1.02	1840	2030	10.2 [at 304.5 µM] (inactive)	44 AU (inactive)	–	–	–	–	–
CCCCCCCCCCCCCCCC(=O)N[C@@H](COP(=O)(O)O)C(=O)O	91.8 (inactive)	0.975 (inactive)	1.1	5800	5940	4.28 (inactive)	–	–	–	–	–	–
CCCCCCCCCCCCCCCCOC[C@H](CO)OC	–	0.866 (inactive)	0.894	4770	5500	4.63 (inactive)	–	–	–	–	–	–
CC/C=C\C/C=C\C/C=C\CCCCCCCCCCCC(=O)O	81.8 (inactive)	0.989 (inactive)	0.936	5970	6030	4.89 (inactive)	–	–	–	–	–	–
O=C(O)c1cc(N(Cc2ccccc2O)Cc2cc(O)ccc2O)ccc1O	94.2 (inactive)	0.907 (inactive)	1.1	5160	5680	4.34 [at 131.1 µM] (inactive)	–	–	–	–	–	–
CCCCCCCC/C=C\CCCCCCCC(=O)OC[C@H](CO)OC(=O)CCCCCCC/C=C\CCCCCCCC	–	1.03 (inactive)	0.954	5310	5170	4.1 (inactive)	–	–	–	–	–	–
CCCCC/C=C\C/C=C\C/C=C\C=C\[C@@H](O)CCCC(=O)O	128 (inactive)	0.957 (inactive)	1.24	5700	5960	4.16 [at 1 µM] (inactive)	–	–	–	–	–	–
CCCCCC1OC1C/C=C\C/C=C\C/C=C\CCCC(=O)O (stereo unspecified)	88.4 (inactive)	0.949 (inactive)	1.73	6230	6560	5.49 [at 1 µM] (inactive)	–	–	–	–	–	–
O=Cc1c2[nH]c3ccccc3c2cc2[nH]c3ccccc3c12	124 (inactive)	0.873 (inactive)	1.33	4820	5520	4.2 (inactive)	–	–	–	–	–	–
COc1c(C=O)c(O)cc2c1C(=O)c1ccccc1C2=O	93.2 (inactive)	0.91 (inactive)	0.797	2810	3080	5.22 [at 177.1 µM] (inactive)	–	–	–	–	–	–
CCCCC/C=C\CC(O)/C=C/c1cccc(CC(O)CCCCO)n1 (stereo unspecified)	97.4 (inactive)	0.988 (inactive)	1.4	5690	5760	3.69 [at 1 µM] (inactive)	–	0.025 h (inactive)	-1% (inactive)	0.9 (inactive)	–	–
CCCCC[C@H](O)C/C=C1/C(=O)C=C[C@@H]1C/C=C\CCCC(=O)O	95.5 (inactive)	0.887 (inactive)	0.855	5300	5980	4.79 (inactive)	–	–	–	–	–	–
CCCCC/C=C\CC1OC1CCCCCCCC(=O)O (stereo unspecified)	79.6 (inactive)	0.903 (inactive)	1.25	5290	5850	2.8 [at 1 µM] (inactive)	–	–	–	–	–	–
COCCCCCCCCCCCC(=O)O	81.7 (inactive)	0.981 (inactive)	1.11	5900	6020	7.84 (inactive)	–	–	–	–	–	–
CN(CCCOc1ccc(Cc2ccccc2)cc1)CCC(=O)O	–	0.994 (inactive)	1.84	9930	9990	–	–	–	–	–	inactive	0.275 (inactive)
Brc1cc2c(cc1[C@H]1Nc3ccccc3[C@H]3C=CC[C@H]31)OCO2	–	1.18 (inactive)	1.55	6800	5750	–	–	–	–	–	inactive	-0.59 (inactive)

Source: PubChem BioAssay
